Results taken from ChEMBL document CHEMBL1157539, “Thousands of chemical starting points for antimalarial lead identification” (Nature, 2010).

The compounds below were run on Plasmodium falciparum (assay: GSK_TCMDC: Inhibition of Plasmodium falciparum Dd2 in whole red blood cells, using parasite LDH activity as an index of growth. Test compounds present at 2uM).
Type: functional

| Structure (SMILES) | Inhibition |
| --- | --- |
| CC(C)N1CCN(C(CN2CCN(CCCOc3cccc(F)c3)CC2)c2ccc(F)cc2)CC1.Cl (stereo not given) | 38% |
| Cc1nc(N)nc(N)c1CCCOc1ccccc1Cl | 5% |
| COc1cc2nc(Nc3ccc4c(c3)OCCO4)nc(N)c2cc1OC.Cl | 80% |
| COc1cc2nccc(Nc3ccc(OCc4ccccc4)cc3)c2cc1OC | 99% |
| Cc1cnc2cc3c(cc2c1N1CCN(C)CC1)NCC3 | 69% |
| CC(=O)Nc1ccc(CN2CCc3ccc(NS(=O)(=O)c4cccc(OCc5ccc(Cl)cc5)c4)cc3CC2)s1 | 7% |
| Cc1c(-c2cccc(C(C)(C)NC3CCN(Cc4ccccc4)CC3)c2)cnc(N)c1C.Cl | 39% |
| CN(C)Cc1ccc(-c2ccc(NC(=O)c3ccc4c(=O)n(Cc5ccoc5)cnc4c3)cc2)cc1 | 16% |
| O=C(Nc1ccc(Cl)cc1Cl)NC1CCN(CCCCCNC(=O)C2CC2c2ccc(Cl)c(Cl)c2)CC1 (stereo not given) | 30% |
| Cl.N=C(N)NN=Cc1cc2ccccc2c2ccccc12 | 63% |
| CCC(CN1C(=O)C(c2ccccc2)(c2ccccc2)N=C1N)c1ccccc1.O=CO (stereo not given) | 98% |
| Fc1ccc2[nH]c(-c3cccc(-c4cccc(CNCCN5CCNCC5)c4)c3)nc2c1.O=C(O)C(F)(F)F | 4% |
| CCCN(CC1CC1)c1ncc(-c2ccccc2CNCc2ccccc2O)cn1 | 98% |
| O=C(O)C(F)(F)F.O=c1ccc2ccc(F)c3c2n1CC3CN1CCC(NCc2cccc(-c3ccccc3F)c2)CC1 (stereo not given) | 6% |
| CS(=O)(=O)c1ccc2[nH]c(-c3cc(-c4cccc(F)c4)cnc3N)nc2c1.O=C(O)C(F)(F)F | 71% |
